Results taken from PubChem BioAssay (NCI).
About 79,000 compounds went through this panel and 15% of them were active in at least one assay; those are over-represented in the sample as a whole. Calls of active or inactive are those of the source. No stated cut-off is given here; in the data, active means growth inhibition above about 70%; inactive means the rest.

Legend:
[1] = NCI Yeast Anticancer Drug Screen. Data for the rad50 strain (AID 155);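 further: 0% = growth of vehicle-only cultures of the same strain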; conditions: S. cerevisiae rad50 strain growth inhibition; at 50.0 µM; hits give high values
How it was run: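 Readout: growth inhibition relative to vehicle-treated cultures. Compound exposure was carried out in a genetically defined yeast strain deficient in DNA damage repair.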

[2] = NCI Yeast Anticancer Drug Screen. Data for the mec2-1 strain (AID 157); conditions: S. cerevisiae mec2-1 strain, at 50.0 µM, hits give high values
How it was run: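 Strain: mec2-1 (DNA repair/cell cycle alteration). Compound exposure, then growth measured; inhibition expressed relative to vehicle.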

[3] = NCI Yeast Anticancer Drug Screen. Data for the sgs1 mgt1 strain (AID 161);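 further: 0% = growth of cultures given vehicle only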; conditions: S. cerevisiae sgs1 mgt1 strain, at 50.0 µM, hits give high values
How it was run: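 Test agents were incubated with a DNA-repair-mutant yeast strain. Growth was then read and compared against vehicle-treated controls.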

[4] = NCI Yeast Anticancer Drug Screen. Data for the cln2 rad14 strain (AID 165);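 further: 0% = growth equal to vehicle treated cultures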; conditions: S. cerevisiae cln2 rad14 strain, at 50.0 µM, hits give high values
How it was run: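 Compounds are applied to the cln2 rad14 yeast strain, and growth is then compared with that of vehicle-treated cultures to give inhibition.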

[5] = NCI Yeast Anticancer Drug Screen. Data for the bub3 strain (AID 167); conditions: S. cerevisiae bub3 mutant strain, at 50.0 µM, hits give high values
How it was run: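 Readout: yeast growth inhibition, expressed relative to vehicle-only wells. The test organism is a mutant strain from a panel with lesions in DNA repair or checkpoint genes.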

[6] = NCI Yeast Anticancer Drug Screen. Data for the mlh1 rad18 strain (AID 175); conditions: S. cerevisiae mlh1 rad18 strain growth inhibition; at 50.0 µM; hits give high values
How it was run: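 Read-out is yeast growth inhibition, calculated against vehicle-only controls. The compound was applied to a strain engineered with DNA damage repair alterations.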

Measured: growth inhibition

C=C1C(=O)OC2/C=C(\C)CC(O)/C=C(/C)CC(OC(=O)C(O)(CO)C(C)S)C12 (configuration not stated)
inactive: [1] -14% | [2] 6.55% | [3] -22.4% | [4] 3% | [5] -3.8% | [6] -22.7%

COc1ccc(/C=N/N2CN(C(C)C(=O)O)B(NC34CC5CC(CC(C5)C3)C4)N=C2N)cc1OC (configuration not stated)
inactive: [1] -16.6% | [2] -14.2% | [3] 10.3% | [4] -25.2% | [5] 1.3% | [6] -6.4%

O=C1CC(N2CCOCC2)c2ccccc21 (configuration not stated)
inactive: [1] 30% | [2] 11.1% | [3] 12.6% | [4] -21.1% | [5] -14% | [6] 14.2%

[N-]=[N+]=CC(=O)c1cc(-c2ccccc2)nc2c(-c3ccccc3)cccc12
inactive: [1] 55.8% | [2] 18.8% | [3] 54% | [4] 31.8% | [5] 62.8% | [6] 59.1%

c1ccc(-c2ccc(-c3nnc(-c4ccc(-c5ccccc5)cc4)o3)cc2)cc1
inactive: [1] -0.95% | [2] -10.4% | [3] 2.7% | [4] -35.6% | [5] -2.6% | [6] -3.1%

CN=C1NC(C)(C)C2CCC(C)(CC2)S1
inactive: [1] 8.35% | [2] 14.9% | [3] -4.3% | [4] -71.3% | [5] 2.85% | [6] 14.7%

C1=Nc2ccccc2/C1=C/c1ccc2c(c1)OCO2
inactive: [1] 24.3% | [2] 11.7% | [3] -6.9% | [4] -55.6% | [5] 8.85% | [6] 8.5%

CCC[CH2][Ge]([CH2]CCC)([CH2]CCC)[O]C(=O)CCl
inactive: [1] -14.2% | [2] 31.7% | [3] -4.75% | [4] -52.9% | [5] -13.2% | [6] 31.9%

COC(=O)C1(C(C)C(=O)c2ccc(Cl)cc2)NC(=S)NC(=O)C1C#N (configuration not stated)
inactive: [1] 0.4% | [2] 6.05% | [3] -24.9% | [4] -0.8% | [5] -8.5% | [6] 12.7%

CCCCCCCCCCCCCCCCCCCl
inactive: [1] 4.9% | [2] 6.6% | [3] 0.05% | [4] -31.1% | [5] 5.7% | [6] 28.4%

CCOC(=O)c1oc2cc(O)cc(O)c2c(=O)c1-c1ccc(OC)cc1
inactive: [1] 7.8% | [2] -30.4% | [3] 11.6% | [4] 11.1% | [5] 3.1% | [6] 0.35%

NC(=S)Cc1ccccn1
inactive: [1] -1.45% | [2] 15.5% | [3] 9.25% | [4] -19.1% | [5] -4.45% | [6] 6.55%

COC(=O)c1ccccc1/C=C1\SC(=S)NC1=O
inactive: [1] -1.6% | [2] 6.3% | [3] 17.9% | [4] -9.85% | [5] -4.95% | [6] -0.7%

CC(C)(C)N(O)c1ccc(P(=O)(c2ccccc2)c2ccccc2)cc1
inactive: [1] 23.4% | [2] 15.4% | [3] 12.3% | [4] -4.7% | [5] -2.35% | [6] 11.8%

N=C(N)SCC(O)c1ccccc1 (configuration not stated)
inactive: [1] 6.35% | [2] -11.4% | [3] -13.6% | [4] -42.4% | [5] -3.1% | [6] -19.5%

CC(=O)Oc1c(C)n(C(C)=O)c2cc(Cl)ccc12
inactive: [1] 1.35% | [2] -5.55% | [3] 15.3% | [4] -45% | [5] 6.15% | [6] -8.3%

CN(CCC[N+](C)(C)C)C(=O)C(c1ccccc1)c1ccccc1
inactive: [1] 45% | [2] -0.25% | [3] 19.2% | [4] -9.55% | [5] 6.35% | [6] 2.7%

CCOc1ccc(N=Nc2ccc3oc(=O)c(C(=O)Nc4ccc(OC)cc4)cc3c2)cc1
inactive: [1] 11.4% | [2] 5.9% | [3] -17.7% | [4] -22.1% | [5] 0.8% | [6] 11.6%

Cc1c([N+](=O)[O-])cc2c(c1[N+](=O)[O-])C(=O)c1ccccc1-2
inactive: [1] -2.1% | [2] 4.35% | [3] 8.5% | [4] -14.9% | [5] -6.05% | [6] 7.9%

COc1ccc2cc1Oc1ccc(cc1)CC1c3cc(c(OC)cc3CCN1C)Oc1c(O)c(OC)cc3c1C(C2)N(C)CC3 (configuration not stated)
inactive: [1] 14.6% | [2] -10.4% | [3] 10.8% | [4] 16.2% | [5] 15.8% | [6] 1.95%

NC1=NC(c2ccccc2O)CC(=O)N1 (configuration not stated)
inactive: [1] -6.4% | [2] -8.25% | [3] -12.9% | [4] -32.6% | [5] -3.9% | [6] -6.35%

COc1ccc(/C=C2/CSC/C(=C/c3ccc(OC)c(OC)c3)C2=O)cc1OC
inactive: [1] -16.2% | [2] 11.7% | [3] 6.8% | [4] -40.8% | [5] 10.2% | [6] -1.35%

C=C1CC(OC(C)=O)/C=C(/C)CCC(C(C)(C)O)CC1O (configuration not stated)
inactive: [1] 6.7% | [2] -32% | [3] -11.2% | [4] 7.65% | [5] -8% | [6] -20.9%

O=C(O)c1oc2cccc3c2c1CCC3
inactive: [1] -3.6% | [2] 1.3% | [3] 5.4% | [4] -10.3% | [5] -1.35% | [6] -4.2%

COc1cc2ccnc(CCCc3nccc4cc(OC)c(OC)cc34)c2cc1OC
inactive: [1] -30.1% | [2] -4.05% | [3] -27.4% | [4] -1.9% | [5] -1.75% | [6] -9.3%

Cc1c([N+](=O)[O-])cc(C(C)(C)C)c(OC(=O)C(C)(C)C)c1[N+](=O)[O-]
active: [5] 92.4%
inactive: [1] 53.4% | [2] 44.9% | [3] 59.8% | [4] 41.5% | [6] 54.3%

COc1ccc(/C=C2\C=Cc3ccccc32)cc1OC
inactive: [1] -21.8% | [2] -6% | [3] 0.7% | [4] 13.4% | [5] 10.7% | [6] 4.75%

CC1(C)[C@H](C(=O)O)CC[C@]1(C)C(=O)O
inactive: [1] 9.9% | [2] -13.1% | [3] 1.05% | [4] 19.2% | [5] -0.7% | [6] 11.4%

[O-][n+]1cccc(CO)c1
inactive: [1] -17.9% | [2] -47.9% | [3] -25.1% | [4] 6.05% | [5] -15% | [6] -4.35%

COC12C=CC(CC1)C(C)(C)C2=O (configuration not stated)
inactive: [1] 8.85% | [2] -4.7% | [3] -3.9% | [4] 3.2% | [5] -3.05% | [6] -0.55%

CCN(CC)CCCCCCCNc1nccc2ccccc12
inactive: [1] 31.1% | [2] -2.4% | [3] -8.4% | [4] -23.3% | [5] 12.8% | [6] 35.4%

Cc1cccc[n+]1C1CCc2ccccc2C1=O (configuration not stated)
inactive: [1] 1.5% | [2] 10.7% | [3] 17.4% | [4] -23.1% | [5] -21.3% | [6] 4%

CC(=O)N(C(=O)CC(=O)N1N=C(C)C(N=Nc2cccc([N+](=O)[O-])c2)C1=O)c1ccc(Cl)cc1 (configuration not stated)
inactive: [1] -10.3% | [2] -4.5% | [3] -5.9% | [4] -11.2% | [5] -15.1% | [6] 2%

O=C(Nc1c(O)[nH][nH]c1=O)c1ccccc1
inactive: [1] 0.45% | [2] -0.05% | [3] -9.7% | [4] -36% | [5] -15.7% | [6] -0.1%

CCc1nc(N)nc(N)c1-c1ccc(OC)c(N)c1
inactive: [1] 22.4% | [2] 28.1% | [3] 22.6% | [4] 35.7% | [5] 13.6% | [6] 43.4%

O=[N+]([O-])c1ccc(CC(Cl)c2ccccn2)cc1 (configuration not stated)
inactive: [1] 18.9% | [2] 9.85% | [3] 19.1% | [4] -11.4% | [5] 22.2% | [6] 42.2%

COc1ccccc1NC(=O)Nc1ccc(Nc2ccccc2)cc1
active: [1] 92.7% | [2] 94.2% | [3] 92.2% | [4] 90.3% | [5] 92.2% | [6] 92.7%

CC(=O)CC(=O)NCc1ccncc1
inactive: [1] -5.85% | [2] 8.1% | [3] 12.1% | [4] -44.3% | [5] 26.9% | [6] -1.9%

CN(N=O)C(=O)NC(C=O)C(O)C(O)C(O)CO (configuration not stated)
inactive: [1] 5.25% | [2] -23.4% | [3] 28.4% | [4] 12.2% | [5] 0.4% | [6] 1.6%

CC(=O)Oc1cc(C)c(OC(C)=O)cc1C
inactive: [1] -11.3% | [2] -14.3% | [3] 3.1% | [4] -1.85% | [5] 16.9% | [6] 14.3%

Cc1n[n+](CC(=O)c2ccccc2)c2sc(N)nn12
inactive: [1] -55.8% | [2] -31.4% | [3] -58.6% | [4] -50% | [5] -16.1% | [6] -70.5%

CCC(CC)C(=O)OCCCCC1CCCO1 (configuration not stated)
inactive: [1] 6.25% | [2] 11.2% | [3] 4.75% | [4] -16.6% | [5] 12.2% | [6] -2.65%
